ELG1 genotoxic: induces genotoxicity in HEK293T cells with luciferase-tagged ELG1 | 330,000 tested, 1.3% active | AID 504466 | Potency, µM (titrated, usually from 46 µM), usual class: activators | HEK293T ELG1-luciferase reporter, luminescence, 16 h; also: nearly all actives have a fitted effect of over 60% in size
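HEK293T cells expressing luciferase-tagged ELG1 were exposed to compound or DMSO vehicle for 16 hr at 37 °C and 5% CO2. Luciferase activity was then measured with ONE-Glo after 30 min at room temperature.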
NPC1 promoter act: activates the NPC1 promoter; Potency, µM (doses to about 9.22 µM), hits mostly activators; 320,000 tested, 2.4% active; Huh7 NPC1 promoter luciferase reporter, 24 h; also: nearly all actives have a fitted effect of over 60% in size
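Readout is luciferase luminescence, reflecting NPC1 promoter activation in stably transfected Huh7 cells after 24 h compound exposure at 37 °C in reduced-serum medium with 10% FBS.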
SMN2 splice enh: increases expression of the SMN2 splice variant | HEK293 SMN2-luciferase splicing reporter, luminescence, 30-36 h | Potency, µM (series often up to 46.1 µM), usual class: activators | 210,000 tested, 2.8% active; also: nearly all actives have a fitted effect of over 55% in size
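HEK293 cells carry an SMN2 […]–luciferase reporter in which exon 7 inclusion puts luciferase in frame. Cells were plated 10-12 h before compound addition, then incubated 30-36 h at 37C. ONE-Glo luminescence was read; sodium butyrate at 4.5 mM final served as control.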
Luc counter: Kinase-Glo luciferase inhibition (counter-screen). Kinase-Glo luciferase, ATP luminescence, 8 min. Potency, µM (series often up to 38.3 µM), hits mostly inhibitors. 200,000 tested, 0.28% active; also: nearly all actives have a fitted effect of over 60% in size
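Light output from Kinase-Glo luciferase with luciferin and 10 uM ATP in 50 mM imidazole pH 7.2, KCl, MgCl2, Tween 20, BSA; compound pin-delivered, 8-min ambient incubation, then luminescence read.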
Rab9 prom act: activates the Rab9 promoter | Huh7 Rab9 promoter-luciferase reporter, luminescence, 24 h | Potency, µM (doses to about 9.22 µM), usual class: activators | 320,000 tested, 2.8% active | AID 485297; also: nearly all actives have a fitted effect of over 60% in size
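Luciferase signal after 10 min detection reagent at ambient indicates Rab9 promoter upregulation; stably transfected Huh7 cells were treated 24 h with compound in DMSO at 37 °C, 5% CO2.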
FLuc counter: inhibits or activates purified firefly luciferase, miR-21 counter-screen; Potency, µM (highest dose often 57.5 µM), actives largely listed as inhibitors; purified FLuc, Km substrates, luminescence inhibition; AID 588342; 360,000 tested, 6.9% active; also: nearly all actives have a fitted effect of over 55% in size
Target sequence (P08659 whole entry, looked up): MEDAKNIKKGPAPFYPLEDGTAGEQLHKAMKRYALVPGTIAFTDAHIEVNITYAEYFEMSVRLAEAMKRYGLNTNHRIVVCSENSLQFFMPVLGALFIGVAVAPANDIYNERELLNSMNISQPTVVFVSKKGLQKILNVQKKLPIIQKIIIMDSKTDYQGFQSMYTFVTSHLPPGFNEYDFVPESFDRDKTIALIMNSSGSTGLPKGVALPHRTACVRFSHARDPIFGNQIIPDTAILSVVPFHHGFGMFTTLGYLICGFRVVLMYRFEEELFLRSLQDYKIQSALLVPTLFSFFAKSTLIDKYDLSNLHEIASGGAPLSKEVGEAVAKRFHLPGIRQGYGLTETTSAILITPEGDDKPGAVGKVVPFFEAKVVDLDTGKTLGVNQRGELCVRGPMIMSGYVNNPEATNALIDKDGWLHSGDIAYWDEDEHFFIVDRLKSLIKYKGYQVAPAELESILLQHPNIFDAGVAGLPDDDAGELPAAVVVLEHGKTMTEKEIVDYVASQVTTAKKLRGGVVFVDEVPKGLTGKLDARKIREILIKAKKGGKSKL
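Purified P. pyralis luciferase, 10 nM final, with Km-level 10 uM D-luciferin and 10 uM ATP in 50 mM Tris acetate pH 7.5, 10 mM Mg acetate, 0.01% Tween-20, 0.05% BSA; 6-point qHTS titration about 60 µM downward; luminescence read.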
Hits are given with their value; [ ] = another dose, or the depositor's remark. Compounds with a hit are over-represented: about 7.5% of the library has one in this group of screens. Calls follow the shape of the dose curve; as a rule, active = well fitted curve in the direction sought with a large enough effect; inconclusive = small, poorly fitted or top-dose-only effect, or another doubt; inactive = no such curve, though single readings can be large; an effect the other way counts as inactive or inconclusive.

`COc1ccc(NC(=O)c2ccccc2NC(=O)CSc2ccc(C)cc2)cc1` gave ELG1 genotoxic inconclusive, NPC1 promoter act inactive, SMN2 splice enh inactive, Luc counter inactive, Rab9 prom act inconclusive and FLuc counter inactive.
For COC(=O)Cn1c(C)nc2c(sc3nc(C)cc(C)c32)c1=O the results were ELG1 genotoxic 16µM, NPC1 promoter act inconclusive, SMN2 splice enh 11µM, Luc counter inactive, Rab9 prom act inconclusive and FLuc counter 12µM.
`Cc1ccc(C(=O)c2sc3nc4c(cc3c2N)CCC4)cc1` gave ELG1 genotoxic inconclusive, NPC1 promoter act 1.8µM, SMN2 splice enh 7.9µM, Luc counter inactive, Rab9 prom act 2.2µM and FLuc counter inconclusive.
Cc1ccc(-c2noc(CNC(=O)c3ccc(Br)o3)n2)cc1 was read as SMN2 splice enh inactive and FLuc counter inactive.
For Clc1cc(Cl)cc(Nc2ncnc(-n3cccc3)n2)c1 the results were ELG1 genotoxic inactive, NPC1 promoter act inactive, Rab9 prom act inactive and FLuc counter inactive.
For COC(=O)C1CCN(C(=O)CSc2nc3ccc(OC)cc3[nH]2)CC1 the results were ELG1 genotoxic inactive, NPC1 promoter act inactive, SMN2 splice enh inactive, Luc counter inactive, Rab9 prom act inactive and FLuc counter inactive.
`O=C(Nc1ccc(N2CCCC(O)C2)cc1)c1snc2c(=O)[nH]cnc12` (stereo not given) gave ELG1 genotoxic inconclusive, NPC1 promoter act inactive, SMN2 splice enh inconclusive, Luc counter inactive, Rab9 prom act inactive and FLuc counter 2.13µM.
For Cc1cc(Br)cc2c(C(=O)NCC3CCCO3)cc(-c3cccs3)nc12 (stereo not given) the results were ELG1 genotoxic inconclusive, NPC1 promoter act inactive, Rab9 prom act inactive and FLuc counter inconclusive.
`O=C(Nc1ccc(CN2CCOCC2)cc1)c1ccc(Br)o1` gave ELG1 genotoxic inconclusive, NPC1 promoter act 3.2µM, Rab9 prom act inconclusive and FLuc counter 19µM.
`C=C1SC(=Nc2c(C)cc(C)cc2C)N(C(=O)c2sc3ccccc3c2Cl)C12CCCCC2` gave ELG1 genotoxic inactive, NPC1 promoter act inactive, Rab9 prom act inactive and FLuc counter inactive.
S=C(N/N=C/c1ccco1)NC1CC2CCC1C2 (stereo not given) was read as ELG1 genotoxic inconclusive, NPC1 promoter act inconclusive, Rab9 prom act inconclusive and FLuc counter 19µM.
For CCOC(=O)c1nc2sc3c(c2c(=O)[nH]1)CCC(C)C3 (stereo not given) the results were ELG1 genotoxic inactive, NPC1 promoter act inactive, Rab9 prom act inactive and FLuc counter 17µM.
For COc1ccc(-c2nn(-c3ccccc3)cc2/C=C(\CC(=O)O)c2nc3ccccc3s2)cc1OC the results were ELG1 genotoxic inactive, NPC1 promoter act inactive, SMN2 splice enh inactive, Luc counter inactive, Rab9 prom act inactive and FLuc counter 9.5µM.
`COc1ccc(/C=C\C(=O)NCC(=O)N/N=C/c2cccc(OC)c2O)cc1` gave ELG1 genotoxic inactive[9.26 µM], NPC1 promoter act inactive, Rab9 prom act inactive and FLuc counter inactive.
For CCOC(=O)c1c(C)nc(C)c(C(=O)OCC)c1-c1ccccc1 the results were ELG1 genotoxic inactive, NPC1 promoter act 3.98µM, SMN2 splice enh 15.8µM, Luc counter inactive, Rab9 prom act 2.24µM and FLuc counter 6.01µM.
Screening COc1ccc(N2C(=S)NC3N2C(=S)NC3(C)c2ccccc2)cc1 (stereo not given) returned ELG1 genotoxic inconclusive, NPC1 promoter act inactive, SMN2 splice enh inconclusive, Luc counter inactive, Rab9 prom act 3.98µM and FLuc counter inconclusive.
Screening Oc1c(N=Nc2ccc(F)cc2)ccc2ccccc12 returned ELG1 genotoxic 2.1µM, NPC1 promoter act 3.2µM, Rab9 prom act 4.5µM and FLuc counter 0.6µM.
O=C1/C(=C/c2cccc(O)c2)SC(=S)N1CC1CCCO1 (stereo not given) was read as ELG1 genotoxic inactive, NPC1 promoter act inactive, Rab9 prom act inactive and FLuc counter inconclusive.
For O=c1cc(-c2cccc(-c3ccc(C(F)(F)F)cc3)c2)c2cc3c(cc2o1)OCO3 the results were Luc counter inactive.
Screening COc1ccc(N2CCN(c3oc(/C=C/c4ccc(F)cc4)nc3C#N)CC2)cc1 returned SMN2 splice enh inactive and FLuc counter inactive.
CC1(C)CC(=O)c2sc(NC(=O)C3COc4ccccc4O3)nc2C1 (stereo not given) was read as ELG1 genotoxic 21µM, NPC1 promoter act inactive, SMN2 splice enh 13µM, Luc counter inactive, Rab9 prom act inconclusive and FLuc counter inconclusive.
